# Source: PubChem (National Center for Advancing Translational Sciences (NCATS))
# Coupling enz: inhibits coupling enzyme system, counter-screen for aldolase hits; 290,000 compounds, 0.67% hits; coupling enzyme system counterscreen, AmpLite Red fluorescence; activity change, negative = inhibition, % at 58.2 µM, hits read low; in the data active means activity change below about -30%
#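 First, compound is pin-transferred into glyceraldehyde-3-phosphate coupling-enzyme reagent at 57.5 uM final and held 10 min at RT. Next, substrate, coupling system and AmpLite Red are added. After 20 min RT, fluorescence (525/598 nm) is read.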
# Tau ThT inhib: blocks human tau fibril formation measured by thioflavin T; P10636; recombinant tau K18 P301L, heparin-induced fibrillization, ThT fluorescence; Potency, µM (top dose mostly 57.4 µM), hits mostly inhibitors; 270,000 compounds, 2.1% hits; AID 1460; further: nearly all actives have a fitted effect of over 55% in size
# Target sequence (P10636 561-689 P618L limits assumed): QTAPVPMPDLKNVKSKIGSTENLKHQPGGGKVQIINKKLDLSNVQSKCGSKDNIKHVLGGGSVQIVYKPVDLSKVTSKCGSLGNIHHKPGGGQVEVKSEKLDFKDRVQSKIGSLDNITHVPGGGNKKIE
#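 ThT emission at 510 nm, taken 1 hr after adding 30 uM dye, quantifies aggregates formed when 20 uM heparin acts on human tau K18 P301L for 6 hr at 37 C.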
# Sfp PPTase inh: inhibitors of Bacillus subtilis Sfp phosphopantetheinyl transferase | Q9F4F7 | Biochemical Sfp PPTase activity, qHTS | Potency, µM, actives largely listed as inhibitors | 310,000 compounds, 3.5% hits | AID 1490;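 further: the enzyme is Sfp with the accession as filed and its product quenches rhodamine fluorescence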
#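 Step 1, compound plus 15 nM Sfp-PPTase, 15 min, room temperature. Step 2, add rhodamine-CoA (5 uM) and BHQ-2-YbbR (12.5 uM). Step 3, read 525/598 nm fluorescence at 0 and 30 min.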
# Tau fluor cs: counter-screen for tau fibril formation inhibitors. tau K18 P301L (four-repeat tau fragment) Alexa594 fluorescence, heparin fibrillization. Potency, µM (top dose mostly 57.7 µM). 280,000 compounds, 0.93% hits; further: nearly all actives have a fitted effect of over 55% in size
#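 Human K18 P301L tau (15 uM unlabeled plus 0.24 uM Alexa 594-labeled, final) in 100 mM sodium acetate pH 7 was mixed with compound and 20 uM heparin and incubated 6 hr at 37 C.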
# Tau fibril FP: blocks human tau fibril formation measured by polarization; P10636; K18 P301L tau heparin fibrillization, Alexa594 FP, 6 h; Potency, µM (series often up to 57.7 µM), most hits filed as inhibitors; 280,000 compounds, 0.39% hits; AID 1468; further: nearly all actives have a fitted effect of over 55% in size
#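 Human K18 P301L fragment (15 uM unlabeled plus 0.24 uM Alexa 594-labeled) in 100 mM sodium acetate pH 7 with compound, aggregation induced by 20 uM heparin for 6 hr at 37 C. ThT (30 uM) added for 1 hr, then Alexa 594 FP read.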
# A number is an active result; – = inactive; ? = inconclusive; · = no result shown; [ ] = another dose, or the depositor's remark. Only some compounds are listed: those with a hit (about 5.2% of all), similar ones and a draw of the others. Unless noted, the call rests on the fitted dose curve; in most records, active means well fitted curve in the direction sought with a large enough effect; inconclusive means small, poorly fitted or top-dose-only effect, or another doubt; inactive means no such curve, though single readings can be large; an effect the other way counts as inactive or inconclusive.
SMILES,Coupling enz,Tau ThT inhib,Sfp PPTase inh,Tau fluor cs,Tau fibril FP
CCN(CC)c1ccc(/C=C2\C(=O)c3ccc(C(=O)O)cc3C2=O)cc1,–,2µM,–,–,?
N[C@@H](C(=O)O)c1ccc(C(=O)O)c(C(=O)O)c1,–,–,–,–,–
CC(=O)c1sc(NCc2ccc(C)cc2)nc1C,–,·,–,·,·
c1ccc2c(SCc3cn4ccccc4n3)nncc2c1,–,–,45µM,–,–
C=Cc1ccc(Cn2c(C(=O)O)c(CNCCc3ccccc3)c3ccc(C)cc32)cc1,·,–,·,–,–
CCN(CC(=O)NCc1ccc(Cl)cc1)C(=O)/C=C/c1ccc(Cl)c([N+](=O)[O-])c1,·,·,79µM,·,·
CCCCc1ccc(/C=C2\C(=O)c3ccccc3C(O)=C2C(=O)OCC)cc1,–,18µM,3.2µM,?,?
CCN1c2cc(C)ccc2-n2cccc2C12CCN(C(=O)Nc1cc(OC)c(OC)c(OC)c1)CC2,·,–,·,–,?
Cc1ccc(OCCn2cc(/C=C3\C(=O)NN(c4ccccc4)C3=O)c3ccccc32)cc1,–,7.1µM,?,?,?
COc1cc2c(cc1OC)C(c1ccccc1)CN(C)CC2 (stereo unspecified),·,–,–,–,–
CCOc1ccc(NS(=O)(=O)c2ccc3[nH]c4c(c3c2)CCCCC4)cc1,·,–,·,14.1µM[quencher],–
CCOC(=O)CCSc1nc(-c2ccc3c(c2)OCO3)cc(C(F)(F)F)c1C#N,–,–,–,–,–
C/C(=N\Nc1nc2ccccc2[nH]1)c1cc2ccccc2o1,–,14.1µM,?,?,?
Cc1ccc(C)c(-c2ccc(=O)n(C(C)C(=O)Nc3ccccc3C(F)(F)F)n2)c1 (stereo unspecified),·,–,·,–,–
CCOc1ccccc1C(=O)N(Cc1ccco1)C1CCS(=O)(=O)C1 (stereo unspecified),–,–,50µM,–,–
Cc1ccc(NC(=O)Cn2c(-c3cncs3)nc3ccccc32)cc1Br,·,–,·,?,?
Cc1cc(C(=O)O)ccc1-c1ccc(/C=C2\SC(=O)N(CC(=O)Nc3ccc4c(c3)OCO4)C2=O)o1,·,·,50µM,·,·
CCc1ccc(NC(=O)N2CCN(Cc3nc4ccc(C)cc4o3)CC2)cc1,·,–,·,–,–
Cc1cnc(C(=O)Nc2ccccc2-c2ccc(C)o2)cn1,–,?,50µM,–,–
Cn1cccc1/C=C1/SC(=S)N(CC(=O)O)C1=O,–,16µM,–,–,–
COc1cccc(-c2ccc3ncnc(N4CCNCC4)c3c2)c1,–,·,–,·,·
CCCCC(=O)N1C/C=C\C(c2ccc(OC)cc2)N(Cc2ccc(F)cc2)C(=O)C1C (stereo unspecified),–,·,–,·,·
Cc1cccc(NC(=S)N=Nc2c(O)n(CN3CCOCC3)c3ccccc23)c1C,–,?,–,11µM[quencher],–
O=C(CCC1N=C2c3ccccc3N=C(SCc3cccc(F)c3)N2C1=O)NC1CCCCC1 (stereo unspecified),·,–,·,–,–
COC(=O)N1CCC2(CC1)CN(c1ccc(-c3ccccc3)cc1)C2,–,·,–,·,·
SMILES,Coupling enz,Tau ThT inhib,Sfp PPTase inh,Tau fluor cs,Tau fibril FP
Clc1ccccc1-c1ccc2ncnc(NCCN3CCOCC3)c2c1,–,·,–,·,·
CC(C)(C)OC(=O)NC(NC(=O)OCC1c2ccccc2-c2ccccc21)C(=O)O (stereo unspecified),–,·,–,·,·
CN(Cc1ccccc1)C(=O)c1c[nH]c2ccc(S(=O)(=O)Nc3ccccc3F)cc2c1=O,·,–,·,–,–
CCc1ccc2oc(-c3cc(N)ccc3O)nc2c1,–,?,–,?,–
O=C1C=CC(O)(c2cc(=O)c3c(O)cc(O)cc3o2)C=C1,–,13µM,?,–,11µM
CC(C)(C)c1ccc(OCCOCCn2c(-c3ccc(Cl)cc3)nc3ccccc3c2=O)cc1,·,–,·,–,?
Cc1ccc(C)c(C(=O)CSc2nc3cc(C(=O)NC4CCCC4)ccc3c(=O)n2CC2CCCO2)c1 (stereo unspecified),·,–,·,–,–
CSc1ccc(C(=O)/C=C/c2ccc(N)cc2)cc1,–,15.8µM,–,?,–
Cc1ccc(N/C=C/C(=O)c2cccs2)cc1C,–,?,50µM,–,–
O=c1[nH]c2ccc(Cl)cc2c(O)c1Cc1ccccc1,–,?,50µM,?,–
NC(C(=O)O)C(CC(=O)O)c1ccc(Cl)cc1 (stereo unspecified),·,–,50µM,–,–
O=C1C=CC2(OCCCO2)C(Br)=C1CO,–,16µM,–,–,?
Cc1cccc(NC(=O)c2sc3nc4c(cc3c2N)CN(C(C)C)CC4)c1,·,13µM,·,18µM[quencher],–
CC(C)C[C@H](NC(=O)[C@H](Cc1c[nH]c2ccccc12)NC(=O)[C@H](CCCCN)NC(=O)CNC(=O)[C@H](CC(C)C)NC(=O)[C@H](CO)NC(=O)[C@@H](N)Cc1cnc[nH]1)C(=O)NCC(=O)N[C@@H](Cc1cnc[nH]1)C(=O)N1CCC[C@H]1C(=O)N[C@@H](CC(=O)O)C(=O)N[C@@H](CCCCN)C(=O)N[C@@H](Cc1ccccc1)C(=O)O,–,·,–,·,·
Cc1ccc(-c2cc(C(=O)N3CC(C)CC(C)C3)c3ccccc3n2)o1 (stereo unspecified),–,·,22µM,·,·
COc1ccc(NC(=O)[C@@H](c2ccccc2)N2Cc3ccccc3C2=O)cc1OC,·,–,·,–,–
COc1cc(C(=S)N(C)C)ccc1O,–,?,40µM,–,–
COc1ccc(CCNc2nc(C)c(C(C)=O)s2)cc1OC,–,·,15.8µM,·,·
CN1CCN(CCc2ccc(Cl)c(Cl)c2)CC1,–,–,–,–,–
Cc1cccc(N2CCN(C(=O)c3oc(=O)c4ccccc4c3-c3ccccc3)CC2C)c1 (stereo unspecified),·,–,·,–,–
O=C1c2ccccc2C(Nc2ccc(S(=O)(=O)N3CCCCC3)cc2)N1Cc1ccco1 (stereo unspecified),–,–,40µM,–,–
COc1ccc(NC(=O)C2CCCN(S(=O)(=O)c3ccc(Br)s3)C2)cc1 (stereo unspecified),·,–,·,?,?
Cc1cc(C)nc(SCc2ccc(Cl)cc2)n1,–,·,–,·,·
Cc1ccc(-c2csc(N/N=C/C=C/c3ccccc3)n2)cc1,–,?,–,?,–
Cc1ccc(CNc2ccc3c(c2)OCO3)c(C)c1,-37,13µM,?,?,?
SMILES,Coupling enz,Tau ThT inhib,Sfp PPTase inh,Tau fluor cs,Tau fibril FP
CCOC(=O)c1ccc(Oc2cn[nH]c2-c2ccc(O)cc2O)cc1,–,?,–,13µM[quencher],?
COc1ccccc1C(=O)N1CCC(c2noc(-c3ccc(S(=O)(=O)N4CCCC4)cc3)n2)CC1,·,–,·,–,–
C=CCSc1ccccc1C(=O)Nc1ncn[nH]1,–,·,–,·,·
CC(C)c1cccc(C(C)C)c1NC(=O)CNCc1ccccc1F,–,–,44.7µM,–,–
CN(C)c1ccc(/C=N/NC(=O)C(O)(c2ccccc2)c2ccccc2)o1,–,?,2.82µM,–,–
COc1ccc(Nc2c([N+](=O)[O-])ccc3c2=NC2(CCCCC2)N=3)cc1,-34,16µM,–,?,?
CCOC(=O)/C(=N\Nc1ccc(OC)cc1)c1csc(Nc2ccccc2)n1,–,?,–,7.08µM[quencher],?
Cn1sc(NC(=O)c2ccc(Cl)cc2)nc1=O,–,–,56µM,–,–
CCn1c(O)c(C=Nc2ccccc2)sc1=S,–,?,56µM,?,–
C(=N\Nc1nc(-c2ccccc2)cs1)/c1ccncc1,–,15.8µM,?,12.6µM[quencher],–
